Screening results (PubChem)
This is one part of a sample in which hits are shown more often than they occur.
CHX counter: counter-screen hit for Shiga toxin inhibitors, cycloheximide. cell reporter, cycloheximide protein synthesis inhibition counterscreen. max response, %. 300,000 tested, 12% active; in the data active = max response mostly above about 13%, no sharp cut-off; inactive = mostly below about 14%; note: read at 38.3 µM for the half of the compounds with a filed dose; 0% is about no effect
Shiga inhibitor: blocks Shiga toxin action in Vero cells. Vero cells, Shiga toxin protein synthesis inhibition reporter. inhibition, % at 38.7 µM. 290,000 tested, 9.2% active; in the data active = inhibition mostly above about 28%, no sharp cut-off; inactive = mostly below about 43%; note: 0% is about no effect
Lassa entry inh: blocks Lassa virus binding to or entry into cells. Potency, µM (top dose mostly 37.9 µM), for inactives: at the top dose activity change, negative = inhibition, usual class: inhibitors. Lassa virus pseudotype entry inhibition, cell reporter. 300,000 tested, 1.2% active; calls by dose curve; tested in HEK293 cells; note: potency is the fitted concentration of half-maximal effect; % is set by controls: 0 for no effect and ±100 for the full control effect; nearly all actives have a fitted effect of over 50% in size
AMA1 RON2 block: disrupts binding of P. falciparum AMA1 to RON2; 360,000 tested, 0.2% active; AlphaScreen AMA1-biotinylated RON2 peptide binding; AID 720542; Potency, µM (top dose mostly 58.2 µM), for inactives: at the highest dose activity change, negative = inhibition, usual class: inhibitors; active = well fitted inhibition curve with a large enough effect; inconclusive = small, poorly fitted or top-dose-only effect; inactive = no such curve, though single readings can be large or run the other way;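 note: potency is the fitted concentration of half-maximal effect; 0% = vehicle wells and -100% = peptide control; nearly all actives have a fitted effect of over 45% in size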
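AMA1 (3D7) with his tag at 25 nM final met compounds first, then biotinylated RON2 peptide at 25 nM; detection used donor plus acceptor beads, 10 µg/mL apiece, read by AlphaScreen after 30 min at room temperature.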
MARV entry inh: inhibitors of Marburg virus binding or cell entry. Potency, µM (doses to about 37.8 µM), for the others: top-dose activity change, negative = inhibition, hits mostly inhibitors. 300,000 tested, 1.8% active. Marburg virus pseudotyped entry inhibition, cell reporter; calls by dose curve; tested in HEK293 cells; note: potency is the fitted concentration of half-maximal effect; % is set by controls: 0 for no effect and ±100 for the full control effect
* marks the source's active call; other numbers are inactive results; ? = inconclusive; . = not tested or not shown; + = active, no number; [ ] = another dose, or the depositor's remark.

SMILES | CHX counter | Shiga inhibitor | Lassa entry inh | AMA1 RON2 block | MARV entry inh
O=c1[nH]c2cc(Cl)c(O)cc2o1 | -1 | 10 | . | . | .
O=C(c1cc(Cl)cc(Cl)c1)N1CCOCC1 | -4 | -16 | 54%[14.3 µM] | 5% | 1%
COc1cccc([C@@H]2Oc3ccc(OC)cc3C[C@H]2OC(=O)N[C@H]2CCCc3ccccc32)c1 | . | . | . | . | 3%[14.2 µM]
CCCCN(CC)CCNC(=O)c1cc2c(-c3ccc(Cl)cc3)nn(C)c2s1 | -2 | -4 | ? | -18% | 3.5µM*
CCOCCCNC(=O)C(c1ccc(Cl)cc1)N(Cc1cccs1)C(=O)c1ccc(NC(C)=O)cc1 (stereo not given) | . | . | ? | . | 10µM*
Cc1ccc(-n2cc(-c3ccccc3)[nH]c2=O)cc1F | 46* | 115* | -9% | -5% | 53%
Cc1ccc(NS(=O)(=O)c2cccc(C(=O)N/N=C/c3ccc4c(c3)OCCO4)c2)c(C)c1 | 14* | 30 | 4% | 33% | -4%
Cc1cc(C)nc(CCNC(=O)c2cc(COc3c(C)cccc3C)on2)n1 | 16* | -18 | ? | 4% | ?
COc1ccc(OC(=O)c2cnc3n(c2=O)CCS3)cc1 | 15* | 26 | 1% | -9% | 8%
O=Cc1c(-c2ccccc2)cc2oc3ccccc3cc1-2 | 40* | 72* | . | -13% | .
Cc1ccccc1NC(=O)c1ccc2c(c1)N(C)CCS2 | 28* | 32* | . | -4% | .
CC1=CN2C(=N)/C(=C\c3cn(CCCOc4ccccc4)c4ccccc34)C(=O)N=C2S1 | 12* | 10 | ? | 67% | ?
COc1cccc(NC(=O)CCc2ccccc2)c1 | . | . | . | 5% | .
CN(C)c1ccc(C(=O)NCc2ccc3c(c2)CCN3C(=O)c2ccccc2)cc1 | . | . | 2%[46.1 µM] | . | .
CCC(CC)C(C(=O)NCc1ccccc1)N1CCN(C(=O)C2CCCO2)CC1 (stereo not given) | . | . | . | -2% | .
O=C(NC1CCN(Cc2ccccc2)CC1)c1cccc(Br)c1 | -3 | -5 | -13% | 12% | -7%
CCCC(=O)NC(c1ccc(OC)c(OC)c1)c1cc(Cl)c2cccnc2c1O (stereo not given) | -3 | 1 | ? | 28% | 10µM*
CCOC(=O)CCS(=O)(=O)c1nc(-c2ccccc2)cc(C(F)(F)F)n1 | -6 | -14 | 13µM* | -12% | 6.3µM*
Fc1ccc(COc2cccc(CNCc3ccncc3)c2)cc1 | 4 | 10 | -11% | 2% | 6.3µM*
Cc1ccc2nc(N/N=C\c3ccc([N+](=O)[O-])o3)nc(-c3ccccc3)c2c1 | -3 | -3 | ? | -5% | 10µM*
O=C(c1cc(=O)c2ccccc2o1)N1CCCc2ccccc21 | 15 | 7 | -1% | 2% | -15%[46.1 µM]
CCOC(=O)CN(c1cc([N+](=O)[O-])ccc1OC)S(C)(=O)=O | 1 | -17 | -1% | 9% | ?
CC(C)Oc1ccc(CNC(=O)c2ccc3c(c2)N(C)CCS3)cc1 | 35* | 54* | . | ? | .
NS(=O)(=O)c1cccc(NC(=O)Nc2ccccc2)c1 | 11* | 26 | 24% | 16% | 11%
Cc1cccc(NC(=O)/C=C/c2ccc([N+](=O)[O-])s2)c1 | 1 | 21 | ? | -14% | ?
